Screening results as filed in PubChem BioAssay.
This is a sample that favours compounds with a hit; in the whole collection about 7.5% have one here.
NPC1 prom act = qHTS Assay for NPC1 Promoter Activators; Huh7 NPC1 promoter luciferase reporter, 24 h; Potency, µM (top dose mostly 9.22 µM), without a hit: top-dose activation, hits mostly activators; actives 2.4% (n = 320,000); note: % of control where 0% means no effect; nearly all actives have a fitted effect of over 60% in size
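Huh7 cells stably carrying NPC1 promoter–luciferase, plated in Opti-MEM with 10% FBS for 2 h, were exposed to compound in DMSO for 24 h at 37 °C; luciferase reagent was added for 10 min and luminescence read.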
SMN2 splice enh = qHTS Assay for Enhancers of SMN2 Splice Variant Expression; HEK293 SMN2-luciferase splicing reporter, luminescence, 30-36 h; Potency, µM (titrated, usually from 46.1 µM), for inactives: at the top dose activity change, positive = activation, most hits filed as activators; actives 2.8% (n = 210,000); AID 1458, 2008; note: % of control where 0% means no effect; nearly all actives have a fitted effect of over 55% in size
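HEK293 cells carry an SMN2 […]–luciferase reporter in which exon 7 inclusion puts luciferase in frame. Cells were plated 10-12 h before compound addition, then incubated 30-36 h at 37C. ONE-Glo luminescence was read; sodium butyrate at 4.5 mM final served as control.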
FLuc modulator = qHTS profiling assay for firefly luciferase inhibitor/activator using purifed enzyme and Km concentrations of substrates (counterscreen for miR-21 project) | Potency, µM (highest dose often 57.5 µM), for inactives: at the highest dose activity change, negative = inhibition, usual class: inhibitors | purified FLuc, Km substrates, luminescence inhibition | Luciferin 4-monooxygenase (Photinus pyralis), P08659 | actives 6.9% (n = 360,000);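 note: plate controls were vehicle for no effect and reference inhibitor for full effect; nearly all actives have a fitted effect of over 55% in size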
Target sequence (P08659 whole entry, looked up): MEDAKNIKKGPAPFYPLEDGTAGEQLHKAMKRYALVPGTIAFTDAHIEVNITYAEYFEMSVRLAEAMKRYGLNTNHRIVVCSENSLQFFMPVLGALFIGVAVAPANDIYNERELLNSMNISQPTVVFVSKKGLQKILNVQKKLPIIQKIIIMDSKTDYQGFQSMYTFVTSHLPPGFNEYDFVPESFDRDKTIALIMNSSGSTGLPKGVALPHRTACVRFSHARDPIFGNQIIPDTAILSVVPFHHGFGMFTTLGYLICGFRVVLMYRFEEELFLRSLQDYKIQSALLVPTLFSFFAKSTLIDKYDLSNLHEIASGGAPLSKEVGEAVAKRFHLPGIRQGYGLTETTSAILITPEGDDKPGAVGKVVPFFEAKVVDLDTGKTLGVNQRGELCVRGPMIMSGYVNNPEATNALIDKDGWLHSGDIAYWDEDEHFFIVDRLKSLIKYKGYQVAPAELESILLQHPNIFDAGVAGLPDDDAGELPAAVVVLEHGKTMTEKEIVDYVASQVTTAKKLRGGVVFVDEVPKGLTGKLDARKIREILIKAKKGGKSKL
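Purified P. pyralis luciferase, 10 nM final, with Km-level 10 uM D-luciferin and 10 uM ATP in 50 mM Tris acetate pH 7.5, 10 mM Mg acetate, 0.01% Tween-20, 0.05% BSA; 6-point qHTS titration about 60 µM downward; luminescence read.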
Luc counter = Counterscreen for Luciferase (Kinase-Glo TM) Inhibition. Luciferin 4-monooxygenase (Photuris pensylvanica), Q27757. Kinase-Glo luciferase, ATP luminescence, 8 min. Potency, µM (doses to about 38.3 µM), for the others: top-dose activity change, negative = inhibition, actives largely listed as inhibitors. actives 0.28% (n = 200,000). AID 1379, 2008; note: % is set by controls: 0 for no effect and ±100 for the full control effect; nearly all actives have a fitted effect of over 60% in size
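Recombinant Kinase-Glo luciferase, 10 uM ATP (linear range), luciferin; imidazole pH 7.2 / KCl / MgCl2 / Tween / BSA buffer; 8 min RT; luminescence.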
ELG1 genotox = qHTS screen for small molecules that induce genotoxicity in human embryonic kidney (HEK293T) cells expressing luciferase-tagged ELG1; HEK293T ELG1-luciferase reporter, luminescence, 16 h; Potency, µM (top dose mostly 46 µM), for inactives: at the top dose activity change, positive = activation, hits mostly activators; actives 1.3% (n = 330,000); AID 504466, 2011; note: % of control where 0% means no effect; nearly all actives have a fitted effect of over 60% in size
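Step 1: seed 2,000 HEK293T ELG1-luciferase cells per well. Step 2: add compound or DMSO, incubate 16 hr at 37 °C. Step 3: ONE-Glo, 30 min at room temperature, read luminescence.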
Rab9 promoter act = qHTS Assay for Rab9 Promoter Activators; Huh7 Rab9 promoter-luciferase reporter, luminescence, 24 h; actives 2.8% (n = 320,000); Potency, µM (top dose mostly 9.22 µM), for inactives: top-dose activation, negative = inhibition, most hits filed as activators; note: % of control where 0% means no effect; nearly all actives have a fitted effect of over 60% in size
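Huh7 cells stably carrying Rab9 promoter–luciferase reporter, plated 1500 cells/well, compound added after 2 h and incubated 24 h at 37 °C; luciferase luminescence then read after 10 min with detection reagent.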
Numbers without * were called inactive; u = inconclusive; x = not tested or not shown; [ ] = remark or other dose. Calls come from the whole dose curve; as a rule, active = well fitted curve in the direction sought with a large enough effect; inconclusive = small, poorly fitted or top-dose-only effect, or another doubt; inactive = no such curve, though single readings can be large; an effect the other way counts as inactive or inconclusive. Potency is the fitted concentration of half-maximal effect.

SMILES	NPC1 prom act	SMN2 splice enh	FLuc modulator	Luc counter	ELG1 genotox	Rab9 promoter act
c1ccc(CN2CCN(c3nc4ccccc4c4ccccc34)CC2)cc1	2%	-19%	0%	-1%	-6%	-4%
CC(=O)Nc1ccc2c(c1)CN(c1cc(C)ccc1C)CO2	-3%	-32%	-1%	-5%	-2%	-1%
COc1ccc(-n2cnc3sc(-c4ccccc4)cc3c2=O)cc1	0.56µM*	6.3µM*	u	2%	u	0.63µM*
N#Cc1c(-n2ncnc2-c2ccc(F)cc2)sc2c1CCCCC2	x	-11%	0.43µM*	x	x	x
O=C(Oc1ccc2c3c(c(=O)oc2c1)CCCC3)c1cccs1	-4%	-10%	17µM*	0%	2%	-3%
CCn1c(C)c(C)c2cc(C(=O)NCCN3CCCCCC3)ccc21	7%	x	3%	x	-2%	-17%
O=C(Nc1cnc2ccccn2c1=O)c1ccc(Cl)cc1	3.5µM*	35µM*	15µM*	-3%	u	2.2µM*
Cc1ccc2nc(COc3ccccc3NC(=O)c3ccc(F)cc3)cc(=O)n2c1	x	x	-7%	x	x	x
Cc1nn(S(=O)(=O)c2ccc(Br)cc2)c(C)c1S(=O)(=O)N1CCOCC1	0%	x	-1%	x	3%	-4%
Clc1ccc(C2=NOC(c3nnc(-c4ccccc4)o3)C2)cc1 (stereo unspecified)	-4%	x	3%	x	5%	-3%
COc1ccc2c3c(c(=O)oc2c1)C1O[C@](c2ccsc2)(Cc2ccccc21)O3	-1%[1.84 µM]	x	-7%[11.5 µM]	x	x	0%[1.84 µM]
CC(=O)Nc1ccc(-c2cn3ccsc3n2)cc1	1.6µM*	10µM*	12µM*	-9%	5.8µM*	1.4µM*
Cc1cc(C)c(-n2c(SCc3nc4ccccc4s3)n[nH]c2=O)c(C)c1	-8%	x	3%	x	-4%	-1%
O=C(NN=C1CCCC1)c1cccc(Br)c1	-8%	x	1%	x	8%	0%
CC1CCCN(c2ccc(C(=O)NCC3CCCO3)cn2)C1 (stereo unspecified)	u	13µM*	u	0%	16%	u
Cc1nc2ccc(NC(=O)N(C)c3ccccc3)cc2s1	u	22µM*	13µM*	-5%	u	u
COc1ccc2oc(-c3ccc(C)c(NC(=O)c4ccc(N5CCOCC5)c([N+](=O)[O-])c4)c3)nc2c1	16%	4%	6µM*	-1%	u	4%
O=C1CCC(c2ccc(-n3ccnc3)cc2)=NN1	2%[46.1 µM]	-1%	x	-10%	x	-4%[46.1 µM]
CCN1C(=O)S/C(=C/c2cn(C)c3ccccc23)C1=O	-2%	15%	12µM*	-8%	5%	-2%
O=C(/C=C/c1ccccc1)NC1CC2CCC1C2 (stereo unspecified)	22%	u	19µM*	0%	u	17%
COc1ccc(-c2cc(=O)c3c(OC(C)=O)cc(OC(C)=O)cc3o2)cc1	x	u	x	-9%	x	x
Brc1ccc(-c2cn3nc4c(nc3n2)CCCC4)cc1	0.1µM*	4µM*	0.27µM*	u	u	0.28µM*
O=C(N/N=C/c1ccc2c(c1)OCO2)c1ccc2c(c1)OCCO2	u	11µM*	1.9µM*	-15%	u	u
Nc1cc(=O)[nH]c(SCC(=O)NC2CCCCCCC2)n1	x	x	x	x	0%	x
O=C(O)COc1ccc(/C=N/NC(=O)c2cn(-c3ccccc3)nc2-c2ccccc2)cc1	0%	x	4.8µM*	x	3%	-1%
SMILES	NPC1 prom act	SMN2 splice enh	FLuc modulator	Luc counter	ELG1 genotox	Rab9 promoter act
Cc1cc(=O)[nH]c2c(C)cc(S(=O)(=O)NCc3ccccc3)cc12	3%	x	2%	x	-1%	2%
O=C(NC1CCCC1)c1cc(-c2ccccc2Cl)on1	1.6µM*	x	5.4µM*	x	u	2.5µM*
CC(=O)N1c2ccccc2C(=O)C1N(C)c1ccc(C)cc1 (stereo unspecified)	-3%	x	-7%	x	2%	13%
CC(C)(C)C(=O)Nc1nc(-c2ccc3c(c2)OCO3)cs1	3.5µM*	u	7.6µM*	1%	2.3µM*	2.8µM*
CC1=NN(c2ccccc2)C(=O)/C1=C/C=C/c1ccc(N(C)C)cc1	2%	-19%	4.8µM*	13µM*	-8%	6%
Cc1c(NC(=O)c2ccc(N3CCC(C)CC3)c([N+](=O)[O-])c2)cccc1-c1nc2ccccc2o1	x	6%	-8%	x	x	x
CCOC(=O)/C(=C/c1ccccc1)NC(=O)c1ccco1	-2%	-1%	9%	5%	1%	3%
O=c1oc(-c2ccccc2)nc2sc3c(c12)CCCC3	24%	u	1.2µM*	u	23%	u
Fc1ccc(-n2ncc3c(NC4CCCCCC4)ncnc32)cc1	x	x	4.8µM*	x	x	x
Cc1cccc(C)c1OCc1cc(C(=O)N2CCN(c3ccc(F)cc3)CC2)no1	0.63µM*	x	3.4µM*	x	u	1.1µM*
Clc1cccc(-n2ncc3c(Nc4ccc5c(c4)OCCO5)ncnc32)c1	x	x	13µM*	x	x	x
Cc1cccc(NC(=O)/C(C#N)=C/c2ccccc2Cl)n1	0%	x	6µM*	x	1%	-3%
O=C(CC1SC(=O)NC1=O)Oc1ccc(/C=N/NC(=O)c2ccccc2O)cc1 (stereo unspecified)	3%	x	17µM*	x	9%	17%
COc1cccc(C(=O)Nc2ccc3c(c2)n(C)c(=O)n3C)c1	0%	x	u	x	u	12%
Cc1ccc(OCC(=O)O/N=C(\N)c2ccncc2)c(C)c1	3.2µM*	x	11µM*	x	15µM*	3.5µM*
COc1ccccc1N1CCN(/N=C/C=C\c2ccco2)CC1	1.1µM*	13µM*	4.8µM*	-2%	u	2µM*
COC(=O)c1sccc1N/N=C/c1cccc(Oc2ccccc2)c1	3.2µM*	u	1.9µM*	u	2.3µM*	2.2µM*
COc1cc(/C=C2\SC(N)=NC2=O)cc(Br)c1O	0%	x	-10%	x	2%	-3%
Clc1cccc(N/N=C/c2ccc(N3CCOCC3)cc2)c1	u	u	13µM*	1%	15%	u
COc1ccccc1CNc1ccc(-c2nc(C(C)C)no2)cc1[N+](=O)[O-]	x	x	12µM*	x	x	x
CCOC(=O)c1c(S(=O)(=O)NCC(=O)Nc2cccc(CC)c2)c(C)n(C)c1C	x	x	3%	x	x	x
CCOC(=O)c1csc(NC(=O)c2ccc3c(c2)OCCO3)n1	u	x	3.8µM*	x	1%	u
